A short description of experiment [1]: anti-His antibody binders, primary screen, artefact control for SMM control protein annotation, biochemical, small-molecule microarray, 635 nm fluorescence (AID 1128).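 Note: score merges feature fluorescence with signal-to-noise for each printed compound spot.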 The settings on record: anti-His Alexa647 antibody binding, higher = more signal.
Experiment [2] relates to Human papillomavirus type 1a E7 protein (residues 1-88). Kind of experiment: HPV1a E7 small-molecule binders, primary screen, biochemical, small-molecule microarray, residues 1-88, 635 nm (AID 1129). The settings on record: small-molecule microarray binding, fluorescence 635 nm; higher = more signal.
For experiment [3], the target named is Focal adhesion kinase 1 (Homo sapiens) (UniProt Q05397). Kind of experiment: small-molecule microarray binders of FAK, primary screen, biochemical, 635/667 nm fluorescence, BSA, DTT (AID 1130).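 Note: composite of spot emission at 667 nm and signal to noise over triplicate slides.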 The settings on record: PTK2 binding, 635 nm fluorescence, higher = more signal.
Experiment [4] deals with Fibrinogen (Alexa647-labelled). Put plainly: fibrinogen binders on compound microarrays, profiling panel, artefact control for SMM control-protein annotation, biochemical, small-molecule microarray, 635/667 nm fluorescence (AID 1131).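 Note: z-score merges 667 nm fluorescence with per-spot signal-to-noise over triplicate slides.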 The settings on record: fibrinogen-A647 binding fluorescence, higher = more signal.
Experiment [5] addresses Follistatin (Homo sapiens) (UniProt P19883). Kind of experiment: follistatin binders on small-molecule microarrays, primary screen, biochemical, small-molecule microarray, 635/667 nm fluorescence (AID 1132). To be noted: FST binding, 635 nm fluorescence, higher = more signal.
Experiment [6] has as its target Fibroblast growth factor 2 (Homo sapiens) (UniProt P09038). Kind of experiment: FGF2 binders on small-molecule microarrays, primary screen, biochemical, small-molecule microarray, 635/667 nm fluorescence (AID 1133). To be noted: small-molecule microarray binding, FGF2, fluorescence 635/667; higher = more signal.
Experiment [7] is described as follows: mitochondrial membrane potential change in A549 cells, profiling panel, cell-based, JC-1 fluorescence, basal, 24 h, 100 nL (AID 1138).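 Note: A549 lung adenocarcinoma cells under basal conditions with no added stimulus; test concentration not given here.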 To be noted: higher = more signal.
The subject of the next experiment is Lefty1. Kind of experiment: Lefty1 binders on small-molecule microarrays, primary screen, biochemical, small-molecule microarray, 635/667 nm fluorescence (AID 1139). To be noted: small-molecule microarray binding, fluorescence 635/667; higher = more signal.
Experiment [8] relates to wheat germ agglutinin (Triticum aestivum), Alexa647-labelled. Put plainly: wheat germ agglutinin binders on compound microarrays, profiling panel, artefact control for SMM control-protein annotation, biochemical, small-molecule microarray, 635/667 nm fluorescence (AID 1140).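 Note: score merges 667 nm feature emission with signal to noise over triplicate slides.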 To be noted: WGA-A647 binding, 635 nm fluorescence, higher = more signal.
In experiment [9] the target is Luciferin 4-monooxygenase (Photinus pyralis) (UniProt P08659). Put plainly: firefly luciferase enzyme inhibitors, primary screen, biochemical, luminescence, purified enzyme, 2006 set (AID 1141).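 Note: cell-free assay with purified firefly luciferase at 100 ng per well in PBS; test concentration not given here.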 To be noted: SteadyGlo luminescence, 30 min, higher = more signal, called active from +8 up or from −8 down.

Active and inactive are the calls of the source.

Sequence of Follistatin (Homo sapiens) (P19883 whole entry, looked up): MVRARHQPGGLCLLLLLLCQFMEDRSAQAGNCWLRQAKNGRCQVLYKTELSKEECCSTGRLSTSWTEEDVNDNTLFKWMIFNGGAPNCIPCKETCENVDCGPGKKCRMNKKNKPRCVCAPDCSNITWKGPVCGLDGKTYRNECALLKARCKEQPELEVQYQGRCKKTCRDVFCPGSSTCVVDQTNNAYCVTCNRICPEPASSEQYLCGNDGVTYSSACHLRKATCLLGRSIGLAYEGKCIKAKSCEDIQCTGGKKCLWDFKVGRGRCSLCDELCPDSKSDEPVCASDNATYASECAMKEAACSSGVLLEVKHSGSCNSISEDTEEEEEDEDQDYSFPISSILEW
Sequence of Focal adhesion kinase 1 (Homo sapiens) (Q05397 whole entry, looked up): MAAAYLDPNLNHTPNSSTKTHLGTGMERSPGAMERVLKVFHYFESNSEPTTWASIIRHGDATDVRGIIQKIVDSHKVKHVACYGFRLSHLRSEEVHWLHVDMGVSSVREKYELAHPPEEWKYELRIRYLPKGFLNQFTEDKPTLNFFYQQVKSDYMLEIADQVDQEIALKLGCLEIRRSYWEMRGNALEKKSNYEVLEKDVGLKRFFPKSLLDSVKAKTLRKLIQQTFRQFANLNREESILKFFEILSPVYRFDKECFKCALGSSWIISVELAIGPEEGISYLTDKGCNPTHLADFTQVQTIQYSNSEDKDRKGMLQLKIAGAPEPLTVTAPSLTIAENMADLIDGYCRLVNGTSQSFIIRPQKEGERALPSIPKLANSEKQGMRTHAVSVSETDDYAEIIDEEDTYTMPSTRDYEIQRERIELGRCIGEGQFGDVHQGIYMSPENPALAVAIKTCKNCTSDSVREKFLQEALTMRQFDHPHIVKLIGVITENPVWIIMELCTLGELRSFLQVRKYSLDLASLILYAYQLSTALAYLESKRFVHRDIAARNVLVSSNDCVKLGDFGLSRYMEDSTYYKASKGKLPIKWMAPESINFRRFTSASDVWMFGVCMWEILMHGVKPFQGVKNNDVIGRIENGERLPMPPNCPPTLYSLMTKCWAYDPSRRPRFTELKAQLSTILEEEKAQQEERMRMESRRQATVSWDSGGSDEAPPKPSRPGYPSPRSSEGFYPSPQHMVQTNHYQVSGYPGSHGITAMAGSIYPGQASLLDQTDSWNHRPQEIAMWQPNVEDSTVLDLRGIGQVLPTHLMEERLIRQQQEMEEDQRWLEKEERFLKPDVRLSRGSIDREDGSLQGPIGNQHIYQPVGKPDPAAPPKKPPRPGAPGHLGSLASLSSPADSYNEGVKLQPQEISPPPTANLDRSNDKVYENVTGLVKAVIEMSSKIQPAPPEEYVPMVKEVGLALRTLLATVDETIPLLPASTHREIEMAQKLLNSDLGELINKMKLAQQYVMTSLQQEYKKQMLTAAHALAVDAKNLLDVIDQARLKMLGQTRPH
Sequence of Luciferin 4-monooxygenase (Photinus pyralis) (P08659 whole entry, looked up): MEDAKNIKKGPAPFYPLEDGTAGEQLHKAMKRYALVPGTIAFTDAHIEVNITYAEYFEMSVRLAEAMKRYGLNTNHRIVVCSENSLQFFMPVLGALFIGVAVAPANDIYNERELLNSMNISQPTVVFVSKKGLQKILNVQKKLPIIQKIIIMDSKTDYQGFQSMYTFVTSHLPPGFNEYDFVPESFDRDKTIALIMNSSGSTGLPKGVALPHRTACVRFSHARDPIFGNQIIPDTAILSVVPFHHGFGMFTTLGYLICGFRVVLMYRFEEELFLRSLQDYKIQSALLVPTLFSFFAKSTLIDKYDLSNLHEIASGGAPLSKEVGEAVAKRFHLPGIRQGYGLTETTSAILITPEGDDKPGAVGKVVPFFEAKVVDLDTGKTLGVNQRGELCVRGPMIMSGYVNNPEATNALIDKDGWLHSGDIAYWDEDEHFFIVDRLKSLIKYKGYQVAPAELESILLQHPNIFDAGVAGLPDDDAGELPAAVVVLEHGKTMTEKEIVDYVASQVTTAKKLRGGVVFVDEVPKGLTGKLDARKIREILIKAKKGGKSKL
Sequence of Fibroblast growth factor 2 (Homo sapiens) (P09038 whole entry, looked up): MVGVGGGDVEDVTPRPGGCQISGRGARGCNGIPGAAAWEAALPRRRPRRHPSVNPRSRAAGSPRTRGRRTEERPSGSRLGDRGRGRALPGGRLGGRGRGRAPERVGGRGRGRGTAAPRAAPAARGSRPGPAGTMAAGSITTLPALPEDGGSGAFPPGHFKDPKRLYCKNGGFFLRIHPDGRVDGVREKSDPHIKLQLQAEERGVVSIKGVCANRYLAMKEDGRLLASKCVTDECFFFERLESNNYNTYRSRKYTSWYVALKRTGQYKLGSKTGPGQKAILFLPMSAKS

Consider `CCOc1cc(C(O)C2C=CC3C(=O)N(c4ccccc4)C(=O)C3N2Nc2ccccc2F)ccc1O` (stereo not given), for which the composite z-score was 0.532 in experiment [1]; 0.316 in experiment [2]; -0.0063 in [3]; -0.428 in experiment [4]; 0.106 in [5]; -0.107 in experiment [6]. Besides, the results for the composite z-score (with Lefty1; in experiment [8]) were -0.541 and 0.886, respectively. For the same compound, the values for the z-score in experiment [7] and in experiment [9] were -0.638 and -1.38 (inactive), respectively.
As for `CC[C@@H]1C=C(C(=O)O)[C@H](c2ccc(OC)cc2)N1S(=O)(=O)c1ccc(C)cc1`, the composite z-score was -0.0418 in experiment [1]; 0.521 in experiment [2]; 0.359 in experiment [3]; -0.342 in experiment [4]; -0.055 in [5]; -0.477 in [6]. The composite z-score in the experiment on Lefty1 is 0.112; in experiment [8], 0.164. Also, the z-score in experiment [7] was 0.0749; in experiment [9] it was 1.04 (inactive).
For `CCCCN1CC=CC23O[C@@H]4/C=C\CCCOC(=O)C4[C@H]2C(=O)N(C(CO)C(C)C)[C@@H]3C1=O` (stereo not given in full), the composite z-score in experiment [1] was 0.0807; in experiment [2] it was -0.654; in [3] it was -0.192; in experiment [4] it was -0.458; in experiment [5], 0.0549; in experiment [6], 0.0877. Besides, the composite z-score was 0.249 with Lefty1 and -0.0096 in experiment [8]. Also, the z-score was -0.455 in experiment [7] and -0.0573 (inactive) in experiment [9].
As to `CN(C)C(=O)[C@@]1(Cc2ccccc2CN=[N+]=[N-])COC(c2ccc(OCCCO)cc2)=N1`, the composite z-score in experiment [1] was 1.81; in experiment [2], 1.15; in [3] it was 0.652; in experiment [4], 0.949; in [5], -0.0539; in experiment [6] it was -0.572. Also, the composite z-score was -0.42 in the experiment on Lefty1 and 0.603 in experiment [8]. For the same compound, the z-score is 1.43 in experiment [7] and 1.15 (inactive) in experiment [9].
With `C=CC[C@]1(C(=O)NCC(O)CO)COC(c2ccc(OCCCO)cc2)=N1` (stereo not given in full), the composite z-score in experiment [1] was -0.493; in experiment [2] it was 0.57; in experiment [3], -0.0726; in experiment [4], -1.36; in [5], 0.821; in experiment [6] it was 1.01. The composite z-score was -0.513 with Lefty1 and -0.326 in [8]. In addition, the z-score was -0.565 in experiment [7] and 0.0208 (inactive) in experiment [9].
As for `C=C(CCCC)/C(=C/C[C@H](OC(=O)c1ccncc1)c1ccc(OCCO)cc1)c1cnc2ccccc2c1`, the composite z-score in experiment [1] worked out at 2.06; in experiment [2], 1.23; in experiment [3] it was 0.525; in experiment [4], 0.892; in experiment [5] it was 1.28; in experiment [6] it was 1.02. For the same compound, the values for the composite z-score (in the experiment with Lefty1; in experiment [8]) were 1.27 and 1.36, respectively. Moreover, the z-score in experiment [7] was 2.39; in [9] it was -1.83 (inactive).
Take `COC(=O)[C@]1(CCC(=O)OC(C)(C)C)N=C(c2ccc(OCCCO)cc2)O[C@@H]1c1ccccc1N=[N+]=[N-]`: the composite z-score was 0.477 in [1]; 0.993 in [2]; -0.212 in experiment [3]; -0.306 in experiment [4]; 1.29 in [5]; 0.626 in [6]. In addition, the composite z-score is -0.0341 in the experiment on Lefty1 and 0.658 in [8]. The z-score in experiment [7] was 1.3; in experiment [9], -6.42 (inactive).
In the case of `CC1CC/C=C\[C@H]2OC34C=CCN(CCN5CCOCC5)C(=O)[C@H]3N(CCCO)C(=O)[C@@H]4C2C(=O)O1` (stereo not given in full), the composite z-score was 0.549 in experiment [1]; -1.13 in [2]; -0.381 in [3]; -1.22 in experiment [4]; -0.298 in experiment [5]; -0.311 in [6]. For the same compound, the composite z-score in the experiment with Lefty1 was -0.265; in experiment [8], -0.133. Moreover, the figures for the z-score in experiment [7] and in [9] were -0.296 and 0.201 (inactive), respectively.
Regarding `CN1C(=O)C2C(C3CC3)C=C3CN(Cc4cccc(Cl)c4)[C@@H]([C@@H](O)Cc4ccccc4)C3C2C1=O` (stereo not given in full), the composite z-score in experiment [1] turned out to be 0.162; in experiment [2] it was 1.18; in [3] it was 1.09; in experiment [4] it was 0.862; in experiment [5] it was 0.662; in [6], 0.845. In addition, the composite z-score in the experiment with Lefty1 came to 1.45; in [8], 0.344. Moreover, the results for the z-score in [7] and in experiment [9] were 1.35 and -0.785 (inactive), respectively.
Take `C=CCN1C(=O)[C@]2(O[C@H](CCn3cc([C@H](O)c4ccccc4)nn3)[C@@H]([Si](C)(C)c3ccc(OC)cc3)[C@@H]2C)c2cc(NC(=O)c3ccc(OC)cc3)ccc21`: the composite z-score in experiment [1] stood at 0.66; in experiment [2] it was 0.499; in [3] it was 0.748; in experiment [4] it was 0.0903; in [5], 1.23; in [6], 0.307. Besides, the composite z-score with Lefty1 is 0.794; in experiment [8] it was 0.422. For the same compound, the z-score in experiment [7] is 0.997; in experiment [9], -1.16 (inactive).
`CC1CC/C=C\[C@H]2OC34C=CCN(c5ccc(Cl)cc5)C(=O)[C@H]3N(CCCCCCO)C(=O)[C@]4(C)C2C(=O)O1` (stereo not given in full): the composite z-score in experiment [1] is 0.867; in experiment [2] it was -0.629; in experiment [3], -0.487; in [4], -0.87; in experiment [5] it was -0.518; in [6], -0.662. Moreover, the results for the composite z-score (with Lefty1; in experiment [8]) were -0.629 and -0.988, respectively. Besides, the z-score in [7] is 1; in experiment [9] it was -1.55 (inactive).
In the case of `C=CCNC(=O)[C@H]1[C@@H]2C(=O)O[C@@H](c3ccccc3)[C@@H](c3ccccc3)N2[C@@H](c2ccc(OCCO)cc2)[C@]12C(=O)Nc1ccc(C#CC3(O)CCCCCC3)cc12`, the composite z-score in experiment [1] was determined as 1.26; in [2] it was 1.18; in experiment [3], 0.358; in experiment [4] it was 0.932; in experiment [5], 1.14; in experiment [6], 1.13. The composite z-score with Lefty1 was determined as 1.3; in experiment [8] it was 0.651. Also, the z-score in experiment [7] was 0.38; in experiment [9] it was -1.96 (inactive).
Consider `COCCOC(=O)N1C(=O)[C@@]2(c3cc(C#CCCO)ccc31)[C@H](c1ccccc1OCCO)N1[C@H](c3ccccc3)[C@H](c3ccccc3)OC(=O)[C@H]1[C@@H]2C(N)=O`, for which the composite z-score in experiment [1] was determined as 1.75; in [2], 1.24; in [3], 0.621; in experiment [4], 0.996; in [5] it was 1.02; in [6], 0.963. For the same compound, the results for the composite z-score (in the experiment on Lefty1; in [8]) were 0.78 and 0.246, respectively. Further, the figures for the z-score in experiment [7] and in [9] were -0.0726 and 0.85 (inactive), respectively.
Regarding `C=C(CCCC)C(=O)CC[C@H](OC(=O)c1ccccc1-c1ccccc1C(=O)O)c1ccc(OCCO)cc1`, the composite z-score was 0.321 in experiment [1]; 0.632 in experiment [2]; -0.0609 in [3]; 0.0905 in experiment [4]; 0.571 in experiment [5]; 1.26 in experiment [6]. For the same compound, the composite z-score in the experiment with Lefty1 worked out at 1.1; in experiment [8], 0.708. In addition, the values for the z-score in experiment [7] and in experiment [9] were 0.128 and -1.95 (inactive), respectively.

For the origin of these results see PubChem BioAssay.
